From PubChem BioAssay
The source made the active and inactive calls.

Tests used:
[1] = tested on: PRMT1 (protein arginine N-methyltransferase 1); assay: small molecules binding arginine methyltransferase PRMT1 – biochemical, small-molecule microarray, 635 nm fluorescence, primary screen (AID 1088); conditions: higher = more signal;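 also: binding of Prmt1 protein to compounds spotted on small-molecule microarray slides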
[2] = growth effects on S. cerevisiae YJM789 – YJM789 clinical isolate, OD600, 24 h, basal, primary screen (AID 1089); conditions: higher = more signal, called active from +8 up or from −8 down;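 also: growth of clinical yeast isolate S. cerevisiae YJM 789 seeded 1000 cells per well; test concentration not given here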
[3] = S. pombe growth modifiers, basal conditions – strain 972, OD600, 24 h, no modulator, primary screen (AID 1090);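 also: basal condition with compound alone and no growth modifier present; test concentration not given here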; conditions: S. pombe 972 growth, higher = more signal, called active from +8 up or from −8 down
[4] = budding yeast growth modifiers under rapamycin – strain BY4716, OD600, 96 h, primary screen (AID 1091); also: test concentration not given here; conditions: S. cerevisiae BY4716 + rapamycin, higher = more signal, called active from +8 up or from −8 down
[5] = target: Torsin-1A-interacting protein 2 (Homo sapiens) (UniProt Q8NFQ8); assay: small molecules binding lysate-expressed LULL1 – cell lysate, human LULL1 lysate, 635/667 nm fluorescence, primary screen (AID 1092); conditions: small-molecule microarray, hLULL1 lysate binding, 635 nm fluorescence; higher = more signal;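 also: probe is lysate of COS7 cells overexpressing human LULL1; score merges per-feature 667 nm fluorescence with signal-to-noise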
[6] = optical density change of DRC41 E. coli – strain DRC41, OD650, 24 h, E. coli filamentation project, primary screen (AID 1093);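 also: MC1000 strain lacking acrAB efflux and sulA so SOS filamentation is blocked; test concentration not given here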; conditions: E. coli DRC41 growth, higher = more signal, called active from +8 up or from −8 down
[7] = probe aLefty2 binding to arrayed compounds – biochemical, biotinylated probe, 635/667 nm fluorescence, primary screen (AID 1094); conditions: small-molecule microarray, higher = more signal;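 also: score merges spot fluorescence near 667 nm with spot signal-to-noise ratio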
[8] = tested on: Noggin (protein binding on small-molecule microarray); assay: small molecules binding Noggin protein – biochemical, 635/667 nm fluorescence, primary screen (AID 1095); conditions: 635 nm fluorescence, higher = more signal;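 also: score merges 667 nm feature fluorescence with signal to noise over triplicate slides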
[9] = target: Neurogenic locus notch homolog protein 3 (Homo sapiens) (UniProt Q9UM47); assay: small molecules binding NOTCH3 protein – biochemical, 635/667 nm fluorescence, primary screen (AID 1096); conditions: small-molecule microarray, 635 nm fluorescence, higher = more signal
[10] = probe aEGFR binding to arrayed compounds – biochemical, biotinylated probe, 635/667 nm fluorescence, primary screen (AID 1097); conditions: small-molecule microarray, higher = more signal;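 also: probe is a biotinylated anti-EGFR antibody binding compounds printed on slides; score combines fluorescence near 667 nm and signal to noise of each spot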
[11] = tested on: Plasmodium falciparum Sir2 (PF13_0152, Sir2A); assay: Plasmodium falciparum Sir2A binding compounds – biochemical, small-molecule microarray, 635 nm fluorescence, primary screen (AID 1098); conditions: fluorescence 635 nm, higher = more signal;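 also: score merges spot fluorescence intensity with its signal-to-noise ratio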
[12] = probe aDKK1 binding to arrayed compounds – biochemical, biotinylated probe, 635/667 nm fluorescence, primary screen (AID 1099); conditions: small-molecule microarray, higher = more signal;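 also: score merges 667nm spot fluorescence with signal to noise across triplicate slides; reference of the scale not given here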
[13] = probe aCHRDL2 binding to arrayed compounds – biochemical, biotinylated probe, 635/667 nm fluorescence, primary screen (AID 1100); conditions: small-molecule microarray, higher = more signal
[14] = change in splice reporter luminescence, either direction, cell-based, HEK293, spliceosome inhibition project, primary screen (AID 1101); conditions: HEK293 splicing luciferase reporter, 24 h, higher = more signal, called active from +8 up or from −8 down;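 also: HEK293 cells carrying a splicing-competent luciferase reporter gene; test concentration not given here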
[15] = target: Fibroblast growth factor 10 (Homo sapiens) (UniProt O15520); assay: compounds binding fibroblast growth factor 10 – biochemical, small-molecule microarray, 635 nm fluorescence, primary screen (AID 1102); conditions: FGF10 binding, fluorescence 635 nm, higher = more signal
[16] = tested on: glycogen synthase kinase-3 (GSK3A per assay name; protocol says GSK3B); assay: compounds binding glycogen synthase kinase-3 – biochemical, small-molecule microarray, 635 nm fluorescence, GSK3A, primary screen (AID 1103); conditions: fluorescence 635 nm, higher = more signal; also: the record names both GSK3A and GSK3B
[17] = target: Epidermal growth factor receptor (Homo sapiens) (UniProt P00533); assay: compounds binding epidermal growth factor receptor – biochemical, small-molecule microarray, 635 nm fluorescence, primary screen (AID 1104); conditions: EGFR binding, higher = more signal;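 also: score merges 667 nm emission intensity with spot signal to noise over triplicate slides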
[18] = target: Follistatin-related protein 3 (Homo sapiens) (UniProt O95633); assay: compounds binding follistatin-related protein 3 – biochemical, small-molecule microarray, 635 nm fluorescence, primary screen (AID 1105); conditions: FSTL3 binding, higher = more signal;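 also: score merges emission near 667 nm and signal to noise per printed spot across three slides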
[19] = target: Dickkopf-related protein 1 (Homo sapiens) (UniProt O94907); assay: small molecules binding DKK1 protein – biochemical, small-molecule microarray, 635 nm fluorescence scan, primary screen (AID 1106); conditions: higher = more signal;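 also: score merges emission near 667 nm with signal to noise over three replicate slides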
[20] = tested on: Inhibin beta A chain (activin A); assay: small molecules binding activin A – biochemical, small-molecule microarray, 635 nm fluorescence scan, primary screen (AID 1107); conditions: INHBA, higher = more signal;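 also: mouse activin A protein probed at 4.33 µg/mL on printed slides; score merges bound-protein fluorescence near 667 nm with spot signal-to-noise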

Neurogenic locus notch homolog protein 3 (Homo sapiens), sequence (Q9UM47 whole entry, looked up): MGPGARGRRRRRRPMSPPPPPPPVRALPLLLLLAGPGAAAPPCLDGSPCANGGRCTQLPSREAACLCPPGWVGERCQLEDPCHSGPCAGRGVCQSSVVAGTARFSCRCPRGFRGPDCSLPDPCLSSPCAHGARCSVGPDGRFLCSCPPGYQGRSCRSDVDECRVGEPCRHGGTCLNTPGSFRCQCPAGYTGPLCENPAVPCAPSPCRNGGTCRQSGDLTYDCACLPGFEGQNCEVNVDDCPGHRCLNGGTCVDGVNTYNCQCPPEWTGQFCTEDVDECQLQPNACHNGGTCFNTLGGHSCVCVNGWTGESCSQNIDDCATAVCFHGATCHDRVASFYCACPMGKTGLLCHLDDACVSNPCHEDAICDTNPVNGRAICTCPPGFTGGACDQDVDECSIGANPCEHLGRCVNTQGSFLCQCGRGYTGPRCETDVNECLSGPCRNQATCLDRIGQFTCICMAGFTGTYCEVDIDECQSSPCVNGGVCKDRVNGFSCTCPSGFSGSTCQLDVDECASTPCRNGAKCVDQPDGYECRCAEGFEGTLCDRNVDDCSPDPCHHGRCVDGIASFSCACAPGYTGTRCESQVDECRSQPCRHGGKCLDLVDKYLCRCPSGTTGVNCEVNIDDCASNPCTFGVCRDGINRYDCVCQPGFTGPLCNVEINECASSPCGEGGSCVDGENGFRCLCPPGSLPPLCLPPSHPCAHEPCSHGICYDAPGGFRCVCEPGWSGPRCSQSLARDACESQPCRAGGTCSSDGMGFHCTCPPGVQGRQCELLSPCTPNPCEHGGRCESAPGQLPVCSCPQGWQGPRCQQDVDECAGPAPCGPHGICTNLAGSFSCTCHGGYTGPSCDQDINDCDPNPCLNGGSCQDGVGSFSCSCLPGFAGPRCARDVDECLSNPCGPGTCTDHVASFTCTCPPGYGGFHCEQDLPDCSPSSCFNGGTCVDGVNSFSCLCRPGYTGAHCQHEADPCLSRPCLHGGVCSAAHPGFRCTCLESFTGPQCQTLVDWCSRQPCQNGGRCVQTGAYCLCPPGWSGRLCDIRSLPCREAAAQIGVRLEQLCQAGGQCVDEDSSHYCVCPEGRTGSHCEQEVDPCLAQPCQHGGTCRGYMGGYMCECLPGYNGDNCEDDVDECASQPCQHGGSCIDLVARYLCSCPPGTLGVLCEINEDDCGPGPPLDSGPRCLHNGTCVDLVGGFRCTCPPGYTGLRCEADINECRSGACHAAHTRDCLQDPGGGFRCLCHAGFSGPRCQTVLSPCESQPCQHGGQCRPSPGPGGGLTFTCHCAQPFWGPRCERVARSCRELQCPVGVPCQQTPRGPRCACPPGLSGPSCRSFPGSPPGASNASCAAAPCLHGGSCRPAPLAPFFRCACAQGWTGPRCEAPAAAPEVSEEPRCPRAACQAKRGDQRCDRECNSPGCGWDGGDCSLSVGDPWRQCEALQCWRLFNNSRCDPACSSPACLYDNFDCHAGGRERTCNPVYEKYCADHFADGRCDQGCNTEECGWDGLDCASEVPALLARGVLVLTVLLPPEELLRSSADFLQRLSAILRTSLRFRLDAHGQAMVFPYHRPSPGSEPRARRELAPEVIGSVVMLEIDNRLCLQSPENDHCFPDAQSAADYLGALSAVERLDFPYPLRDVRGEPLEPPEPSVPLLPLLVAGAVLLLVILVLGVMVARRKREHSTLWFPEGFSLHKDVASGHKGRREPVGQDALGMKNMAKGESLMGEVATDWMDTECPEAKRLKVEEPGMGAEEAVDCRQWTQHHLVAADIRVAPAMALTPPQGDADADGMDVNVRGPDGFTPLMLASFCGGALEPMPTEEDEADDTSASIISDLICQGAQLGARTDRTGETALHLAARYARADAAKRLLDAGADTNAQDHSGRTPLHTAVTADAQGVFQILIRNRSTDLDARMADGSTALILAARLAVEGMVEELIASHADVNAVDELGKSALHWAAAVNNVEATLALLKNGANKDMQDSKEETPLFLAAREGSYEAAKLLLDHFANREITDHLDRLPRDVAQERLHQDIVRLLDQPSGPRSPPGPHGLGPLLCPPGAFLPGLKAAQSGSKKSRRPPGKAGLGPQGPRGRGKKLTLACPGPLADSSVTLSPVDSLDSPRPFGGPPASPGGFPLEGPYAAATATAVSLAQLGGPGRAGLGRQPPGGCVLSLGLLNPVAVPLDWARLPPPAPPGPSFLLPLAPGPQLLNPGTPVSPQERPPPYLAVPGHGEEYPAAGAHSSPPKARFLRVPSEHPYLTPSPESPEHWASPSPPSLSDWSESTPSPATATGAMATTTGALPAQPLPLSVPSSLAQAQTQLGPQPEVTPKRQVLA
Fibroblast growth factor 10 (Homo sapiens), sequence (O15520 whole entry, looked up): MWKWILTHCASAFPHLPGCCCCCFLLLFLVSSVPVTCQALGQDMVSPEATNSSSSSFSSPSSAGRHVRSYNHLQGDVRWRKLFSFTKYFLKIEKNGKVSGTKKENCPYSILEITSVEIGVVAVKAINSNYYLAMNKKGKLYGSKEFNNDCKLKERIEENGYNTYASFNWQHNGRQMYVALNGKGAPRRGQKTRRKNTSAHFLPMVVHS
Torsin-1A-interacting protein 2 (Homo sapiens), sequence (Q8NFQ8 whole entry, looked up): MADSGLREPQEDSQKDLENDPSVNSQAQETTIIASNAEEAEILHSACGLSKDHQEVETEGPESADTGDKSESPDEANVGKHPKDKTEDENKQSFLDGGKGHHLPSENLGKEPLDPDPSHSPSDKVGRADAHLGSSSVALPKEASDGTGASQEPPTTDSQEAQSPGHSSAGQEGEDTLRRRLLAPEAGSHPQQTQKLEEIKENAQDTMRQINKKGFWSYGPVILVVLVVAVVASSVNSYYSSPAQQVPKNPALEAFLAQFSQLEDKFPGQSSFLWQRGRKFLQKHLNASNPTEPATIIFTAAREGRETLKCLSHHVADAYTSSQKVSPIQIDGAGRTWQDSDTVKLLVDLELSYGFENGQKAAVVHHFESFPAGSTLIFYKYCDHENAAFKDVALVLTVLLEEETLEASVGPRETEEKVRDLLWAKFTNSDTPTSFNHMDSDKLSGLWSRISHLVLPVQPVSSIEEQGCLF
Follistatin-related protein 3 (Homo sapiens), sequence (O95633 whole entry, looked up): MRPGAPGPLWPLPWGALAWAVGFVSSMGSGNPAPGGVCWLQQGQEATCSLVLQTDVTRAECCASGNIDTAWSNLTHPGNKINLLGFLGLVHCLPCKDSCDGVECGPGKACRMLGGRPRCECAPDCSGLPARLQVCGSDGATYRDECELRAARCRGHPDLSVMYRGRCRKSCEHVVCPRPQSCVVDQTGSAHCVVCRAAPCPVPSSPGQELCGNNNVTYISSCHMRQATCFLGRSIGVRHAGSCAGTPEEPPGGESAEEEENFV
Dickkopf-related protein 1 (Homo sapiens), sequence (O94907 whole entry, looked up): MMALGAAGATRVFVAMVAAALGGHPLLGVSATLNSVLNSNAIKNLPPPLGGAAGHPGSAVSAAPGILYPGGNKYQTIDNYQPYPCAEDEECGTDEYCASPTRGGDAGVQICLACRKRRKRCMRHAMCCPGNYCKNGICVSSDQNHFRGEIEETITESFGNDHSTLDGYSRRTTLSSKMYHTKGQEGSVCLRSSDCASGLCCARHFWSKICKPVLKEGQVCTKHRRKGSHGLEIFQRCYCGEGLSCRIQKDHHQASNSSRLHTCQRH
Epidermal growth factor receptor (Homo sapiens), sequence (P00533 whole entry, looked up): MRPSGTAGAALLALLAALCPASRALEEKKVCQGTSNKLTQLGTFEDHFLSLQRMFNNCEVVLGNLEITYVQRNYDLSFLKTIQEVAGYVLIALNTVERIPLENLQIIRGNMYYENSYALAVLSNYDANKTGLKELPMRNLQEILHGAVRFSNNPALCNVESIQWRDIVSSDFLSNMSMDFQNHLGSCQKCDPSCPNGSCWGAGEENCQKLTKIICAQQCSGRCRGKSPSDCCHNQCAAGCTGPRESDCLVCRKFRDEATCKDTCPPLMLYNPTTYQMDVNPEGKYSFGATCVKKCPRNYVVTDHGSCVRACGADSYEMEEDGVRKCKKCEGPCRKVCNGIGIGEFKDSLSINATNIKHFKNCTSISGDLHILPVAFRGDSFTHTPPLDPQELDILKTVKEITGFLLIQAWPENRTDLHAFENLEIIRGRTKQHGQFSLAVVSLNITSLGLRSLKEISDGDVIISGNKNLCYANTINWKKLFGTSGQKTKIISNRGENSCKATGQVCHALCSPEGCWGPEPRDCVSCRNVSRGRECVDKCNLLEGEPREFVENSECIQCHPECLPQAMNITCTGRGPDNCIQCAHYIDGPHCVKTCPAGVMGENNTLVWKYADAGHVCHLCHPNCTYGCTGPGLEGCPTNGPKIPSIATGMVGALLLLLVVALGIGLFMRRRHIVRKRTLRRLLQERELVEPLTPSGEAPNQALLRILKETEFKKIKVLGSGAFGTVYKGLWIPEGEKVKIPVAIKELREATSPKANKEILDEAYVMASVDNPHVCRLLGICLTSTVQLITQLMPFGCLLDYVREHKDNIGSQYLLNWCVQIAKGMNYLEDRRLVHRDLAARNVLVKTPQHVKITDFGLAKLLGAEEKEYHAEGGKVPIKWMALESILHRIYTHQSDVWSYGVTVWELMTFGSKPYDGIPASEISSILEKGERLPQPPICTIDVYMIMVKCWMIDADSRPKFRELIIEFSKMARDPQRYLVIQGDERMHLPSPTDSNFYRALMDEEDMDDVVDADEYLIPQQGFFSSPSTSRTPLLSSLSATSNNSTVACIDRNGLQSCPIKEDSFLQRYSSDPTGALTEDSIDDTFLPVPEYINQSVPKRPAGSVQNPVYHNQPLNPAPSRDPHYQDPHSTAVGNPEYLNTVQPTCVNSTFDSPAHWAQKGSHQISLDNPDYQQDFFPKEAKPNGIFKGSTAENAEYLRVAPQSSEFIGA

| SMILES | composite z-score [1] | z-score [2] | z-score [3] | z-score [4] | composite z-score [5] | z-score [6] | composite z-score [7] | composite z-score [8] | composite z-score [9] | composite z-score [10] | composite z-score [11] | composite z-score [12] | composite z-score [13] | z-score [14] | composite z-score [15] | composite z-score [16] | composite z-score [17] | composite z-score [18] | composite z-score [19] | composite z-score [20] |
| --- | --- | --- | --- | --- | --- | --- | --- | --- | --- | --- | --- | --- | --- | --- | --- | --- | --- | --- | --- | --- |
| CCCCCN1CC=CC23O[C@@H]4/C=C\CCCOC(=O)C4[C@H]2C(=O)N(C(C)CO)[C@@H]3C1=O (stereo not given in full) | 1.14 | -0.145 (inactive) | -1.52 (inactive) | -0.744 (inactive) | 1.86 | 0.815 (inactive) | -0.125 | -1.33 | -0.365 | -0.213 | 2.01 | -0.339 | 0.525 | 0.1 (inactive) | -1.43 | -1 | -1.07 | -0.706 | -0.964 | -0.57 |
| Oc1ccc2cc[n+](Cc3cc4c(cc3Br)OCO4)cc2c1 | 0.621 | 1.07 (inactive) | -1.41 (inactive) | 0.645 (inactive) | -0.252 | -0.603 (inactive) | 0.0894 | -0.883 | -1.11 | -0.211 | -1.19 | 0.144 | 0.452 | -0.95 (inactive) | -0.633 | -1.16 | -0.243 | -0.456 | -0.14 | 0.398 |
| [N-]=[N+]=Nc1ccccc1C[C@]1(C(=O)O)COC(c2ccc(OCCCO)cc2)=N1 | -0.767 | -0.458 (inactive) | -0.88 (inactive) | 0.559 (inactive) | 1.66 | -0.408 (inactive) | -0.195 | -0.476 | -0.609 | -0.0079 | 1.15 | 0.336 | 0.829 | -1.08 (inactive) | -0.51 | -1.1 | -0.473 | -0.543 | -0.885 | 0.764 |
| O=C(O)[C@@H]1C[C@@H]2C(=O)N3CCC[C@H]3C(=O)N2[C@@H]1c1ccc(O)cc1 | 1.56 | -0.475 (inactive) | -0.854 (inactive) | 0.0128 (inactive) | 1.34 | 2.46 (inactive) | 0.226 | 1.93 | 1.01 | 0.12 | 1.51 | 0.857 | 0.11 | -2.2 (inactive) | 0.196 | 0.762 | 0.426 | 0.987 | 0.975 | 0.852 |
| COCCOC(=O)N1C(=O)[C@@]2(c3cc(C#CC4(O)CCCCCC4)ccc31)[C@H](C(=O)Nc1nc3ccccc3s1)[C@H]1C(=O)O[C@H](c3ccccc3)[C@H](c3ccccc3)N1[C@@H]2c1ccc(O)cc1 | 1.54 | 0.806 (inactive) | 0.572 (inactive) | 1.33 (inactive) | 2.21 | 0.0347 (inactive) | -0.0022 | 0.683 | 1.04 | 0.0692 | 1.26 | 0.316 | 0.407 | 1.36 (inactive) | 0.992 | 1.29 | 0.605 | 1.3 | 0.875 | 0.363 |
| CCOC(=O)C[C@H]1[C@H](OC(=O)c2ccccc2-c2ccccc2)[C@@H](NC(=O)c2ccc3ccccc3c2)c2cc(OCCCO)ccc2N1C(=O)c1ccccc1 | 0.633 | 0.393 (inactive) | 0.379 (inactive) | 1.98 (inactive) | 0.683 | 0.356 (inactive) | -0.0916 | 0.554 | 0.564 | 0.342 | 0.162 | -0.154 | -0.559 | -0.314 (inactive) | 0.792 | 0.601 | 0.505 | 0.741 | 0.427 | -0.124 |
| COCCOC(=O)N1C(=O)[C@@]2(c3cc(C#CC4(O)CCCCCC4)ccc31)[C@H](C(=O)N1CCc3cc(OC)c(OC)cc3C1)[C@H]1C(=O)O[C@H](c3ccccc3)[C@H](c3ccccc3)N1[C@@H]2c1ccc(OCCO)cc1 | 1.54 | 1.98 (inactive) | 0.932 (inactive) | 4.4 (inactive) | 2.03 | 0.0446 (inactive) | -0.0585 | 1.3 | 1.09 | -0.0234 | 0.868 | -0.208 | -0.219 | 0.058 (inactive) | 0.891 | 1.3 | 0.626 | 1.04 | 0.95 | 0.25 |
| COC(=O)[C@@]1(Cc2ccc(F)cc2)[C@H]2c3cc(C(=O)N(C)C)n(CCc4ccc(OC)c(Br)c4)c3C[C@H]2CN1C(=O)c1ccccc1 | -0.0641 | -0.309 (inactive) | -1.09 (inactive) | -0.122 (inactive) | 2.52 | -1.29 (inactive) | 0.768 | 0.716 | 0.346 | 0.557 | 0.514 | 1.1 | 0.732 | 1.6 (inactive) | 0.856 | 0.182 | -0.086 | 0.145 | -0.257 | 1.01 |
| O=C1C2C=CC(C(O)C3CC=CCC3)N(Nc3ccccc3)C2C(=O)N1c1ccccc1 (stereo not given) | 1.24 | 0.399 (inactive) | -0.428 (inactive) | 0.662 (inactive) | 3.09 | -1.6 (inactive) | 0.401 | -0.146 | 1.06 | 0.153 | 1.33 | 1.13 | 1.12 | -0.225 (inactive) | 0.154 | 0.466 | 0.303 | 1.03 | 0.333 | 1.68 |
| CC(C)NC(=O)[C@@]1(C)c2ccccc2C(=O)N(Cc2ccc(OC(F)(F)F)cc2)[C@H]1c1ccc(CO)cc1 | 0.911 | 0.738 (inactive) | -0.784 (inactive) | -1.38 (inactive) | 2.32 | -1.55 (inactive) | -0.221 | -0.748 | -0.284 | -0.349 | 1.43 | -0.0863 | 0.77 | -1.08 (inactive) | -0.962 | -0.85 | -1.43 | -1.19 | -1.25 | -1.03 |
